Unmarked numbers belong to inactive results.

The first test has as its system Mel-DCC-11-R. Kind of test: cell viability relative to DMSO control (fraction of DMSO control); higher = less cytotoxic, active = 0.8 or less. The note with it: 1 µM; 120 h; vemurafenib co-treatment 0 µM. The procedure: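 Same 315-drug TargetMol library at 1 µM in duplicate, 120 h, ATPlite luminescence normalised to DMSO controls, on the vemurafenib-resistant subline Mel-DCC-11-R cultured alone or with 8 µM vemurafenib co-treatment (Mel-DCC-11-R + V).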
`COc1cc([C@@H]2c3cc4c(cc3[C@H](O)[C@H]3COC(=O)[C@H]23)OCO4)cc(OC)c1OC` [Podophyllotoxin]: the cell viability was 0.575 (active).

Consider `O=[As]O[As]=O` (stereo not given) [Arsenic oxide (3)], for which the cell viability is 0.971.

In the case of `CNC(=O)Oc1ccccc1OC(C)C` [Propoxur], the cell viability is 0.827.

As to `CCC1(c2ccc(N)cc2)CCC(=O)NC1=O` (stereo not given) [Aminoglutethimide], the cell viability is 1.08.

For the compound `O=P1(NCCCl)OCCCN1CCCl` (stereo not given) [Ifosfamide], the cell viability is 0.968.

For the compound `NCCCNCCSP(=O)(O)O` [Amifostine], the cell viability was 0.934.

On to `Cc1ncc(CNC(=O)N(CCCl)N=O)c(N)n1.Cl` [Nimustine Hydrochloride], for which the cell viability is 1.1.

For the compound `C=C1C[C@@H]2[C@H](CC[C@]3(C)C(=O)CC[C@@H]23)[C@@]2(C)C=CC(=O)C=C12` [Exemestane], the cell viability was 1.09.

For the compound `Cl.N[C@@H]1C[C@H]1c1ccccc1` [Tranylcypromine (2-PCPA) hydrochloride], the cell viability is 0.9.

As to `COC(=O)Nc1nc2ccccc2[nH]1` [Carbendazim], the cell viability is 0.917.

On to `CCC1=C[C@H]2CN3CCc4c([nH]c5ccccc45)[C@](C(=O)OC)(C2)[C@H]13` [Catharanthine], for which the cell viability was 0.906.

As to `C/C=C(\C)C(=O)N[C@@H](c1ccccc1)[C@@H](O)C(=O)O[C@H]1C[C@@]2(O)[C@@H](OC(=O)c3ccccc3)[C@@H]3[C@]4(OC(C)=O)CO[C@@H]4C[C@H](O)[C@@]3(C)C(=O)[C@H](OC(C)=O)C(=C1C)C2(C)C` [Cephalomannine], the cell viability was 0.99.

For `C[C@]12CC[C@H]3[C@@H](CC[C@@]45O[C@@H]4C(O)=C(C#N)C[C@]35C)[C@@H]1CC[C@@H]2O` [Trilostane], the cell viability was 1.03.

Take `O=C(O)CCCc1ccc(N(CCCl)CCCl)cc1` [Chloroambucil]: the cell viability is 0.906.

In the case of `NCCC(O)(P(=O)([O-])O)P(=O)([O-])O.[Na+].[Na+]` [Pamidronate disodium salt], the cell viability was 1.02.

In the case of `Cl.Cn1c(CCCC(=O)O)nc2cc(N(CCCl)CCCl)ccc21` [Bendamustine hydrochloride], the cell viability is 0.822.

In the case of `C[C@]12CCC(=O)C(O)=C1CC[C@@H]1[C@@H]2CC[C@]2(C)C(=O)CC[C@@H]12` [Formestane], the cell viability was 0.922.

For the compound `C[C@]12CC[C@@H]3c4ccc(OC(=O)N(CCCl)CCCl)cc4CC[C@H]3[C@@H]1CC[C@@H]2OP(=O)([O-])[O-].[Na+].[Na+]` [Estramustine phosphate sodium], the cell viability was 1.01.

In the case of `CCCCCN(C)CCC(O)(P(=O)([O-])O)P(=O)(O)O.[Na+]` [Ibandronate sodium], the cell viability was 0.82.

As to `CC(O)(CS(=O)(=O)c1ccc(F)cc1)C(=O)Nc1ccc(C#N)c(C(F)(F)F)c1` (stereo not given) [Bicalutamide], the cell viability is 1.02.

Staying with this test, now noted: 1 µM; 120 h; vemurafenib co-treatment 8 µM.
`COc1cc([C@@H]2c3cc4c(cc3[C@H](O)[C@H]3COC(=O)[C@H]23)OCO4)cc(OC)c1OC` [Podophyllotoxin]: the cell viability was 0.407 (active).

Consider `O=[As]O[As]=O` (stereo not given) [Arsenic oxide (3)], for which the cell viability was 0.951.

For `CNC(=O)Oc1ccccc1OC(C)C` [Propoxur], the cell viability is 0.985.

With `CCC1(c2ccc(N)cc2)CCC(=O)NC1=O` (stereo not given) [Aminoglutethimide], the cell viability was 1.04.

With `O=P1(NCCCl)OCCCN1CCCl` (stereo not given) [Ifosfamide], the cell viability is 1.

Regarding `NCCCNCCSP(=O)(O)O` [Amifostine], the cell viability was 1.21.

On to `Cc1ncc(CNC(=O)N(CCCl)N=O)c(N)n1.Cl` [Nimustine Hydrochloride], for which the cell viability was 0.991.

Take `C=C1C[C@@H]2[C@H](CC[C@]3(C)C(=O)CC[C@@H]23)[C@@]2(C)C=CC(=O)C=C12` [Exemestane]: the cell viability was 1.13.

On to `Cl.N[C@@H]1C[C@H]1c1ccccc1` [Tranylcypromine (2-PCPA) hydrochloride], for which the cell viability was 0.694 (active).

For `COC(=O)Nc1nc2ccccc2[nH]1` [Carbendazim], the cell viability was 1.05.

Take `CCC1=C[C@H]2CN3CCc4c([nH]c5ccccc45)[C@](C(=O)OC)(C2)[C@H]13` [Catharanthine]: the cell viability was 0.983.

On to `C/C=C(\C)C(=O)N[C@@H](c1ccccc1)[C@@H](O)C(=O)O[C@H]1C[C@@]2(O)[C@@H](OC(=O)c3ccccc3)[C@@H]3[C@]4(OC(C)=O)CO[C@@H]4C[C@H](O)[C@@]3(C)C(=O)[C@H](OC(C)=O)C(=C1C)C2(C)C` [Cephalomannine], for which the cell viability was 0.638 (active).

For the compound `C[C@]12CC[C@H]3[C@@H](CC[C@@]45O[C@@H]4C(O)=C(C#N)C[C@]35C)[C@@H]1CC[C@@H]2O` [Trilostane], the cell viability is 1.05.

In the case of `O=C(O)CCCc1ccc(N(CCCl)CCCl)cc1` [Chloroambucil], the cell viability was 1.11.

`NCCC(O)(P(=O)([O-])O)P(=O)([O-])O.[Na+].[Na+]` [Pamidronate disodium salt]: the cell viability is 0.981.

Take `Cl.Cn1c(CCCC(=O)O)nc2cc(N(CCCl)CCCl)ccc21` [Bendamustine hydrochloride]: the cell viability is 1.04.

For `C[C@]12CCC(=O)C(O)=C1CC[C@@H]1[C@@H]2CC[C@]2(C)C(=O)CC[C@@H]12` [Formestane], the cell viability was 1.02.

Turning to `C[C@]12CC[C@@H]3c4ccc(OC(=O)N(CCCl)CCCl)cc4CC[C@H]3[C@@H]1CC[C@@H]2OP(=O)([O-])[O-].[Na+].[Na+]` [Estramustine phosphate sodium], the cell viability is 1.11.

For the compound `CCCCCN(C)CCC(O)(P(=O)([O-])O)P(=O)(O)O.[Na+]` [Ibandronate sodium], the cell viability was 0.935.

`CC(O)(CS(=O)(=O)c1ccc(F)cc1)C(=O)Nc1ccc(C#N)c(C(F)(F)F)c1` (stereo not given) [Bicalutamide]: the cell viability was 1.12.

Values taken from the supplement of paper PMC12808144.
